{"source": "PubChem BioAssay", "note": "Unmarked numbers belong to inactive results. No rule for the calls is given here."}
{"molecular_target": "Pantothenate synthetase (Mycobacterium tuberculosis (strain ATCC 25618 / H37Rv)) (UniProt P9WIL5)", "sequence (P9WIL5 whole entry, looked up)": "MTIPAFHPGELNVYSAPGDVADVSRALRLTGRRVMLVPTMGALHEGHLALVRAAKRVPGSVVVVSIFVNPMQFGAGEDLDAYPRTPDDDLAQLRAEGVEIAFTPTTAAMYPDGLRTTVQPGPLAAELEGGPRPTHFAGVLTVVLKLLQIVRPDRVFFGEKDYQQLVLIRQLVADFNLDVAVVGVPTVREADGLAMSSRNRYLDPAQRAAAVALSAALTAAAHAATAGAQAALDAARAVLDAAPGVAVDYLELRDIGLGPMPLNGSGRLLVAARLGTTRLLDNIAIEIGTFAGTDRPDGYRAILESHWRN", "assay": "Coupled enzyme confirmation of inhibitors against recombinant Mtb PanC (AID 375);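 also: 0% = full reaction with vehicle and 100% = no enzyme background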", "conditions": "coupled enzyme assay; at 10 µM, active compounds read high", "units": {"inhibition": "%"}}
{"smiles": "O=C(Nc1ccc(N2C(=O)C3C4C=CC(C4)C3C2=O)cc1)Nc1cccnc1", "note": "(stereo not given)", "inhibition": 0}
{"smiles": "O=[n+]1c2c(n([O-])c3c1CCCC3)CCCC2", "inhibition": 0}
{"smiles": "CCOC(=O)c1nnc(-c2ccccc2)o1", "inhibition": 2}
{"smiles": "c1ccc(Cn2nnnc2CN2CCN(c3ncccn3)CC2)cc1", "inhibition": 1}
{"smiles": "CCCOc1ccc2ccccc2c1/C=N/n1cnnc1", "inhibition": 5}
{"smiles": "CCc1ccc(CNCc2cccnc2)cc1", "inhibition": 0}
{"smiles": "CS(=O)(=O)N(CC(=O)Nc1ccc2c(c1)OCO2)Cc1ccc(Cl)cc1", "inhibition": 0}
{"smiles": "CCn1c(CC(=O)Nc2cccc(OC)c2)nnc1SCC(=O)Nc1nccs1", "inhibition": 0}
{"smiles": "O=C(Nc1ccc2snnc2c1)N1CCN(c2ccccc2)CC1", "inhibition": 0}
{"smiles": "Cc1[nH]c2ccc(F)cc2c(=O)c1SC(F)(F)C(F)C(F)(F)F", "note": "(stereo not given)", "inhibition": 1}
{"smiles": "O=C(Nc1nnc(-c2ccc(Cl)cc2)o1)C1CCCCC1", "inhibition": 0}
{"smiles": "Cc1c(NC(=O)c2noc3c2CCc2ccccc2-3)c(=O)n(-c2ccccc2)n1C", "inhibition": 0}
{"smiles": "COc1cccc(C2CC(c3ccccc3)n3ncnc3N2)c1", "note": "(stereo not given)", "inhibition": 8}
{"smiles": "CCOC(=O)c1ccc(NCc2nc3ccccc3[nH]2)cc1", "inhibition": 4}
{"smiles": "CCN(CC)c1ccc(C(=O)n2cnc3ccccc32)cc1", "inhibition": 4}
{"smiles": "Cc1ccccc1OCc1nc2ccccc2c(=O)n1/N=C/c1ccco1", "inhibition": 0}
{"smiles": "CCOc1ccc2nc(NC(=O)C(NS(=O)(=O)c3cccs3)C(C)C)sc2c1", "note": "(stereo not given)", "inhibition": 0}
{"smiles": "COC(=O)c1[nH]c(C)c(/C(O)=C2\\C(=O)C(=O)N(CCCN3CCOCC3)C2c2ccccn2)c1C", "note": "(stereo not given)", "inhibition": 8}
{"smiles": "CCNC(=O)c1ccc(NS(=O)(=O)c2ccccc2)cc1", "inhibition": 6}
{"smiles": "O=C(NCC1CCCO1)C1CCCN(Cc2cnn(-c3ccccc3)c2-n2cccc2)C1", "note": "(stereo not given)", "inhibition": 0}
{"smiles": "COc1ccc(OC)c(NC(=O)CSc2nnc(-c3ccco3)n2-c2ccccc2)c1", "inhibition": 0}
{"smiles": "FC(F)(F)c1cc(-c2ccccc2)nc(N2CCCCC2)n1", "inhibition": 2}
{"smiles": "CC(=O)Nc1ccc(Oc2cc(C#N)c(C#N)cc2N2CCCCCC2)cc1", "inhibition": 0}
{"smiles": "O=C(COc1ccc2ccccc2c1)N1CCCC1", "inhibition": 8}
{"smiles": "CCOC(=O)c1[nH]c(C)c(C(=O)N2CCN(C(=O)c3ccco3)CC2)c1C", "inhibition": 0}
{"smiles": "CCCC(=O)N=C1SC2CS(=O)(=O)CC2N1c1ccc(CC)cc1", "note": "(stereo not given)", "inhibition": 0}
{"smiles": "Cc1cc(C)c2c(n1)nn1c(N3CCN(c4cccc(Cl)c4)CC3)cc(C)nc21", "inhibition": 5}
{"smiles": "O=C(Nc1ncc(Cc2ccccc2)s1)C1CCCO1", "note": "(stereo not given)", "inhibition": 5}
{"smiles": "CCCCOc1ccc(N(CC(=O)NC2CCCC2)C(=O)CCC(=O)Nc2ccccn2)cc1", "inhibition": 0}
{"smiles": "CC(C)=CCCC(C)NC(=O)NC1CCCCC1", "note": "(stereo not given)", "inhibition": 0}
{"smiles": "CN1CCN(S(=O)(=O)c2ccc(NC(=O)Nc3cccc(Cl)c3)cc2)CC1", "inhibition": 1}
{"smiles": "CCc1cc2c(NCCC(=O)O)ncnc2s1", "inhibition": 1}
{"smiles": "O=C(Cn1nc(-c2ccc3c(c2)OCCO3)ccc1=O)Nc1ccc(N2CCOCC2)cc1", "inhibition": 0}
{"smiles": "Cc1ccc(N2CCN(C(=O)c3ccccc3)CC2)c(C)c1", "inhibition": 1}
{"smiles": "CCOc1ccccc1NC(=O)N1CCCC1C(=O)Nc1nnc(CC)s1", "note": "(stereo not given)", "inhibition": 0}
{"smiles": "Cc1ccc(-c2cc(C(F)F)nc(NCc3cccnc3)n2)cc1", "inhibition": 0}
{"smiles": "CCCCCC(=O)O[C@]1(C(C)=O)CC[C@H]2[C@@H]3CCC4=CC(=O)CC[C@]4(C)[C@H]3CC[C@@]21C", "inhibition": 0}
{"smiles": "C[C@]12CCC(=O)C=C1CC[C@@H]1[C@@H]2C(=O)C[C@@]2(C)[C@H]1CC[C@]2(O)C(=O)CO", "inhibition": 0}
{"smiles": "CCn1c(=O)cc(SCC(=O)Nc2ccc3c(c2)OCO3)c2ccccc21", "inhibition": 0}
{"smiles": "Cc1cc2oc(C(=O)NC3CCS(=O)(=O)C3)c(C)c2cc1C", "note": "(stereo not given)", "inhibition": 0}
